Results published in paper PMC5540273 (PLoS ONE, 2017).

Legend:
Conditions in all cases: concentration: 1 μM, replicates: in singlicate; n = 1
[1] = test system: RPS6KA4(Kin.Dom.1-N-terminal)
[2] = test system: RPS6KA4(Kin.Dom.2-C-terminal)
[3] = test system: RPS6KA5(Kin.Dom.1-N-terminal)
[4] = test system: RPS6KA5(Kin.Dom.2-C-terminal)
[5] = test system: T1, RSK1(Kin.Dom.1-N-terminal)
T1 construct: gene RPS6KA1

[6] = test system: T2, RSK1(Kin.Dom.2-C-terminal)
T2 construct: gene RPS6KA1

[7] = test system: T3, RSK2(Kin.Dom.1-N-terminal)
T3 construct: gene RPS6KA3

[8] = test system: T4, RSK2(Kin.Dom.2-C-terminal)
T4 construct: gene RPS6KA3

[9] = test system: T5, RSK3(Kin.Dom.1-N-terminal)
T5 construct: gene RPS6KA2

[10] = test system: T6, RSK3(Kin.Dom.2-C-terminal)
T6 construct: gene RPS6KA2
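Further: KINOMEscan kinase panel screen.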

SMILES | %Inh [1] | %Inh [2] | %Inh [3] | %Inh [4] | %Inh [5] | %Inh [6] | %Inh [7] | %Inh [8] | %Inh [9] | %Inh [10]
Nc1n[nH]c2cnc(-c3ccccc3)cc12 [SB-642124] | 0% | 71% | 12% | 44% | 23% | 0% | 22% | 23% | 18% | 3%
CN(C)S(=O)(=O)c1cc(-c2ccc3nccc(-c4cccc(S(N)(=O)=O)c4)c3c2)cnc1N [GSK1669921] | 15% | 0% | 16% | 0% | 0% | 10% | 21% | 76% | 2% | 28%
c1ccc(-c2n[nH]cc2Nc2ccnc3ccccc23)nc1 [GW694077] | 3% | 56% | 5% | 56% | 19% | 16% | 27% | 24% | 0% | 30%
CC(=O)N1CCN(c2ccc(Nc3nccc(-c4sc(C(C)C)nc4-c4cccc(NS(=O)(=O)c5cccc(Cl)c5)c4)n3)cn2)CC1 [GSK1660437] | 10% | 0% | 14% | 0% | 10% | 0% | 0% | 4% | 5% | 0%
FC(F)(F)c1ccc(/C=C/c2cncnc2Nc2ccc3[nH]c(Cc4ccccc4)nc3c2)cc1 [GW709199] | 25% | 0% | 0% | 6% | 3% | 0% | 11% | 48% | 13% | 0%
COCCOCCOc1cc2ncc3c4ccc(C#N)cc4[nH]c3c2cc1OC | 0% | 0% | 0% | 44% | 0% | 0% | 79% | 2% | 46% | 8%
COc1cc(Nc2ncc3c(C)nc(-c4cc5ccccc5[nH]4)n3n2)cc(OC)c1OC [GW869516] | 44% | 0% | 0% | 7% | 91.7% | 0% | 49% | 32% | 66% | 0%
Cl.NC(=O)c1cccc(Nc2nccc(Nc3ccc(Oc4c(Cl)cccc4Cl)c(Cl)c3)n2)c1 [GW659009] | 0% | 0% | 0% | 5% | 0% | 0% | 0% | 5% | 3% | 0%
Clc1ccc(-c2nn3ncccc3c2-c2ccnc(Nc3ccc4c(c3)OCCO4)n2)cc1 [GW829116] | 4% | 0% | 0% | 8% | 18% | 32% | 23% | 0% | 0% | 0%
Cn1cc(-c2ccc3c(c2)CCN3C(=O)Cc2cccc(Cl)c2)c2c(N)ncnc21 [GSK2606590] | 22% | 0% | 40% | 0% | 4% | 0% | 1% | 0% | 16% | 0%
CSc1cccc2c(-c3ccncn3)c(-c3ccc(F)cc3)nn12 [GW514786] | 28% | 0% | 3% | 7% | 5% | 38% | 0% | 11% | 11% | 0%
C[C@@H](Oc1cc(-n2cnc3cc(-c4ccnc(NCCS(C)(=O)=O)c4)ccc32)sc1C(N)=O)c1ccccc1Cl [GSK907232] | 57% | 0% | 4% | 0% | 11% | 2% | 32% | 4% | 66% | 0%
